Results reported in PubChem BioAssay (NCI).
Compounds without any hit were thinned out: in the full panel of roughly 83,000, 20% have a hit.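 Results are percent growth after 48 hours of single-concentration exposure. 100 means growth as in untreated cells, lower positive values show inhibition; negative values down to -100 show cell death.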 Unmarked numbers belong to inactive results. Calls of active or inactive are those of the source. The calls were made as follows: active = growth percent below 10; inactive = the rest.

Legend:
Assay in all cases: NCI-60 one-dose screen, 48 h (100 = growth as untreated, 0 = no growth, -100 = all killed)
Settings in all cases: 10 µM unless noted
[1] = system: NCI-H23 lung
[2] = system: NCI-H226 lung
[3] = system: NCI-H322M lung
[4] = system: NCI-H460 lung
[5] = system: HOP-92 NSCLC
[6] = system: NCI-H522 lung
[7] = system: A549/ATCC NSCLC
[8] = system: 786-0 renal
[9] = system: COLO 205 colon
[10] = system: DU-145 prostate
[11] = system: K-562 leukemia
[12] = system: MALME-3M melanoma
[13] = system: MDA-MB-231 breast
[14] = system: RXF 393 renal
[15] = system: SF-268 CNS
[16] = system: SF-295 CNS
[17] = system: SF-539 CNS
[18] = system: UACC-257 melanoma
[19] = system: M14 melanoma
[20] = system: HOP-62 NSCLC

Structure (SMILES) | growth [1] | growth [2] | growth [3] | growth [4] | growth [5] | growth [6] | growth [7] | growth [8] | growth [9] | growth [10] | growth [11] | growth [12] | growth [13] | growth [14] | growth [15] | growth [16] | growth [17] | growth [18] | growth [19] | growth [20]
c1cnc2[nH]cc(-c3csc(-c4cn(CCCN5CCCCC5)c5ccccc45)n3)c2c1 | 79.7% | 77% | 83.8% | 10.1% | 35.1% | 79.2% | 58.3% | 56.3% | -74% (active) | 67% | -45.4% (active) | -55% (active) | 45% | 52.3% | 58.9% | 88.8% | -48.5% (active) | 92% | -77.8% (active) | 
Clc1ccc2c(NCCNc3nc(-c4ccccc4)cc(-c4ccccc4)n3)ccnc2c1 | -47.3% (active) | -56.2% (active) | -10.5% (active) | -73% (active) | -66.8% (active) | -69.9% (active) | -75.2% (active) | -90.8% (active) | -72.2% (active) | -34.1% (active) | -46.6% (active) | -89.3% (active) | -80.9% (active) | -88.2% (active) | -59.7% (active) | -75.8% (active) | -81.1% (active) | 77.8% | -75.4% (active) | 
O=C1C(=O)N(CCCCn2cc(-c3ccccc3)nn2)c2ccccc21 | 101% | 106% | 103% | 99.9% | 101% | 100% | 108% | 102% | 112% | 105% | 109% | 92.9% | 102% | 114% | 101% | 102% | 93.9% | 100% | 96.1% | 
COc1ccc2c(c1)C/C(=C\c1cc(-c3ccc4c(c3)OCO4)n[nH]1)C2=O | 111% | 86.5% | 113% | 92.6% | 87.2% | 105% | 95.7% | 106% | 105% | 112% | 60.1% | 112% | 79.7% | 95.6% | 106% |  | 92.4% | 103% | 97.2% | 
Nc1c2c(nc3ccc(Cl)cc13)CC(c1ccc(O)cc1)CC2=O (stereo unspecified) | 61.2% | 90.5% |  | 23.2% | 88.4% | 43.6% | 59.5% | 57.5% | 123% | 72.9% | 18.5% | 52.6% | 68.5% | 74.2% | 65.3% | 36.2% | 50.8% | 78.2% | 21.8% | 56.4%
Cn1cc(-c2nc(-c3c[nH]c4ncccc34)cs2)c2cc(Br)ccc21 | 93.5% | 95.7% |  | 81.7% | 89.1% | 86.5% | 86.7% | 80.6% | 106% | 73.2% | 59.5% |  | 84.6% | 75.7% | 99.1% | 84.6% | 108% | 120% | 75.5% | 
Nc1c(C(=O)Nc2c(Cl)cccc2Cl)sc2nc3c(cc12)C(=O)CCC3 | 48.5% | 71.2% |  | 12.9% | 42.6% | 6.59% (active) | 38% | 29% | 7.4% (active) | 41.1% | 16.6% | 35.2% | 51.1% | 23.7% | 57.8% | 18.8% | 5.18% (active) |  | 12.1% | 30.7%
Cn1cccc1/C=C1/SC(=S)N(CCc2ccc(O)cc2)C1=O | 79.5% | 87.8% |  | 33.6% | 88.3% | 47.8% | 61.5% | 64.4% | 103% | 82.3% | 18.6% | 36.7% | 59.1% | 76.6% | 74% | 37.6% | 43.6% | 74.1% | 19.9% | 56.3%
CCCCn1c(-c2ccc(O)cc2)cn2c3c(=O)[nH]c(=O)n(C)c3nc12 | 82.2% | 85% |  | 68.6% | 43.1% | 30.9% | 75% | 88.8% | 89.9% | 101% | 34.3% | 90.7% | 66.5% | 74.9% | 86.3% | 78.1% | 74.9% | 79.1% | 54.1% | 82%
CC(C)(C)CC(C)(C)c1ccc(OCCOCC[N+](C)(C)CC(=O)[O-])cc1 | 108% | 105% |  | 110% | 105% | 103% | 101% | 106% | 105% | 114% | 105% | 102% | 112% | 134% | 109% |  | 104% | 100% | 104% | 106%
Cc1cccc(C)c1NC(=O)CSC(=S)N1CCN(CCOCCO)CC1 | 100% | 117% |  |  | 110% | 90% | 101% | 96.4% | 113% | 101% | 96% | 87.3% | 116% | 125% | 93.9% | 95.9% | 94.3% | 112% | 100% | 105%
O=S(=O)(NCCNc1cc(-c2cn(-c3ccccc3)nc2-c2cccc(O)c2)ccn1)c1ccc(C(F)(F)F)cc1 | 41.8% | 57.8% |  |  | 38.4% | 55.7% | 41.6% | 35.8% | -21.4% (active) | 71.8% | 7.03% (active) | 60.2% | 5.29% (active) | 40.5% | 50% | 38.6% | 60.1% |  | 32.1% | -60% (active)
C#Cc1cccc(NC(=O)C2CCCN(C(=O)CCl)C2)c1 (stereo unspecified) | -27% [8.25 µM] (active) | 1.82% [8.25 µM] (active) |  |  | 98.3% [8.25 µM] | -53.6% [8.25 µM] (active) | 86.1% [8.25 µM] | 89.5% [8.25 µM] | 27.2% [8.25 µM] | 102% [8.25 µM] | 20.2% [8.25 µM] | 3.83% [8.25 µM] (active) | 81.5% [8.25 µM] | 67% [8.25 µM] | 78.3% [8.25 µM] | 85.4% [8.25 µM] | 79.9% [8.25 µM] | 79.7% [8.25 µM] | 20.6% [8.25 µM] | 
COc1ccc(C2c3ccccc3NC(=O)N2C2CCN(C)CC2)c(OC)c1 (stereo unspecified) | 100% | 94.1% |  | 101% | 79.9% | 89.5% | 103% | 102% | 106% | 105% | 93.1% | 88.1% | 91.9% | 97.1% | 98.2% | 90.6% | 95.2% |  | 85.3% | 101%
C=C1C(=O)O[C@H]2[C@H]1CC/C(COC(=O)NCCc1c[nH]c3ccccc13)=C\CC[C@@]1(C)O[C@@H]21 | 59.5% | 57.3% |  | 54.2% | -52% (active) | -85.7% (active) | 66.9% | -50.3% (active) | -38.2% (active) | 11.7% | 0.512% (active) | -33.5% (active) | -19.3% (active) | -89.3% (active) | 62.3% | 83.4% | -35.6% (active) | 63.3% | -52.1% (active) | 57.7%
O=C(/C=C\c1ccc2c(c1)OCO2)/C=C/c1ccc2c(c1)OCO2 | 84.8% | 67.7% |  | 99.1% | 87.8% | 97.4% | 92.9% | 64.6% | 110% | 90.7% | 4.27% (active) | 98.2% |  | 85% | 93.3% | 89.7% | 26.2% | 98.2% | 40% | 91.4%
C=C1C(=O)O[C@H]2[C@H]1CC/C(COC(=O)NCc1c[nH]c3ccccc13)=C\CC[C@@]1(C)O[C@@H]21 | 68.3% | 88.8% |  | 74.7% | 107% | -35.2% (active) | 82.5% | 44.6% | -20.4% (active) | 29.2% | 12.7% | 52.7% | 42% | 17.5% | 70.8% | 94.6% | 7.38% (active) | 75.2% | 48.7% | 65.2%
